Screening data deposited in PubChem by National Center for Advancing Translational Sciences (NCATS).
RECQ1 inh-1 = RECQ1 (human) helicase inhibition; P46063; 240,000 tested, 0.54% active; AID 2549; Potency, µM (doses to about 57.3 µM), inactives show top-dose activity, negative = inhibition, most hits filed as inhibitors; RECQ1 DNA unwinding, red fluorescence kinetic read;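 further: plate controls were vehicle for no effect and no enzyme for full effect; nearly all actives have a fitted effect of over 30% in size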
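RECQ1T1 50 nM; forked duplex (20 bp + 30-nt ss tails) 200 nM, ATP 2 mM final; pH 8.0, 2 mM MgCl2, 2.5 ug/ml poly(dI-dC); 15 min compound preincubation; discontinuous kinetic read over 2 h at RT.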
APE1 inh-1 = APE1 (human) endonuclease inhibition; recombinant APE1, TAMRA/BHQ-2 abasic DNA cleavage fluorescence; Potency, µM (top dose mostly 65.8 µM), for the others: top-dose activity change, negative = inhibition, usual class: inhibitors; 350,000 tested, 0.35% active; P27695;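 further: plate controls were vehicle for no effect and reference inhibitor for full effect; nearly all actives have a fitted effect of over 55% in size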
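APE1 at 0.75 nM final was preincubated with compound 15 min at room temperature, then 50 nM double-stranded THF abasic-site substrate (5'-TAMRA/3'-BHQ-2) was added. Fluorescence (ex 525/em 598 nm) was read kinetically; third-minus-first read gave activity.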
PGK inhibitor = blocks T. brucei phosphoglycerate kinase; Potency, µM (doses to about 57.5 µM), without a hit: at the top dose activity change, negative = inhibition, hits mostly inhibitors; AID 602233; PGK/GAPDH coupled, Kinase-Glo luminescence, 60 min; 380,000 tested, 0.043% active; P07378; further: nearly all actives have a fitted effect of over 60% in size
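Luminescent ATP detection (Kinase-Glo Plus) follows a 60-minute room-temperature incubation, with wells lacking PGK as controls. Buffer: 100 mM TEA (pH 7.6), 5 mM MgCl2, 0.01% Tween-20. Coupling enzyme GAPDH (100 nM final) supplies unstable 1,3-BPG in-well.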
TDP1 block = blocks human tyrosyl-DNA phosphodiesterase 1 | 350,000 tested, 0.28% active | Q9NUW8 | recombinant TDP1, AlphaScreen DNA substrate cleavage | Potency, µM (series often up to 130 µM), inactives show top-dose activity change, negative = inhibition, usual class: inhibitors; further: nearly all actives have a fitted effect of over 40% in size
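Recombinant human Tdp1 (E. coli-expressed, 1 nM final) preincubated with compounds 15 min at room temperature, then 5'-biotin/3'-phosphotyrosine-FITC DNA substrate (15 nM final) added for 5 min. AlphaScreen beads (10 ug/ml final) added 10 min; cleavage lowers signal.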
BLM inh-1 = inhibitors of human Bloom syndrome helicase BLM | Potency, µM (top dose mostly 56.1 µM), for the others: at the top dose activity change, negative = inhibition, actives largely listed as inhibitors | AID 2528 | recombinant BLM DNA unwinding, fluorescence dequenching | 350,000 tested, 0.2% active | P54132;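 further: plate controls were vehicle for no effect and no enzyme for full effect; nearly all actives have a fitted effect of over 35% in size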
GLS inhibitor = blocks human kidney-isoform glutaminase activity | GLS enzymatic activity, qHTS titration | Potency, µM (doses to about 45.5 µM), inactives show top-dose activity change, negative = inhibition, most hits filed as inhibitors | 410,000 tested, 0.21% active | O94925
Target sequence (O94925 whole entry, looked up, canonical isoform): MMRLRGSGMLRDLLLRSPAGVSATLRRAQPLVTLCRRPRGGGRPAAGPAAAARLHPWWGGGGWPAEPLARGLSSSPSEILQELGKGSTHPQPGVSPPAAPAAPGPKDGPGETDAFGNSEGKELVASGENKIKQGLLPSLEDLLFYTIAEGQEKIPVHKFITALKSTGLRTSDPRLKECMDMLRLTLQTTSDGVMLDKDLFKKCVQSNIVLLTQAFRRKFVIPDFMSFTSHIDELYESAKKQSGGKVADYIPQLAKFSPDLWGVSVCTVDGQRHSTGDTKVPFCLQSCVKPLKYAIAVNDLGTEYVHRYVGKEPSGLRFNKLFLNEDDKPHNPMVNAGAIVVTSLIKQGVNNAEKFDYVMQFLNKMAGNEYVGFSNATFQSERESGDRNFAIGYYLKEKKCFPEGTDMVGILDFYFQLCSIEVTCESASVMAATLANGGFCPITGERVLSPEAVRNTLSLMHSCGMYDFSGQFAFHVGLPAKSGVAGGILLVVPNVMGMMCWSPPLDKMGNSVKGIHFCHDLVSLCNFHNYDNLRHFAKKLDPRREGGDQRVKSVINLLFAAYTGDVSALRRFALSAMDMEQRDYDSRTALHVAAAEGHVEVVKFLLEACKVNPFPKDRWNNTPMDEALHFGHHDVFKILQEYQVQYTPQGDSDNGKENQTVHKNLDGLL
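Two-point fluorescence kinetic (t0, 30 min RT) for hKGA; glutamate detected via glutamate oxidase–HRP–Amplex Red. Substrate: 1 mM L-glutamine solution; buffer 45 mM KH2PO4, pH 8.2.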
DNA dye displace = displaces fluorescent dye from DNA, flagging APE1 artifacts; shares compounds with APE1 inh-1; DNA fluorescent dye displacement counterscreen, fluorescence; Potency, µM (top dose mostly 28.5 µM), inactives show at the highest dose activity change, negative = inhibition, actives largely listed as inhibitors; 480 tested, 7% active;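 further: loss of thiazole orange fluorescence as the dye is displaced from duplex DNA; 0% = ThO with dsDNA and no compound and -100% = ThO without dsDNA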
Endo IV inh = counter-screen for APE1 inhibitors: inhibitors of E. coli endonuclease IV; shares compounds with APE1 inh-1; E. coli Endo IV, fluorogenic AP-site DNA cleavage; Potency, µM (doses to about 27.1 µM), without a hit: at the highest dose activity change, negative = inhibition, most hits filed as inhibitors; 560 tested, 4% active; AID 2565;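 further: plate controls were uninhibited enzyme wells for no effect and no enzyme buffer wells for full effect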
APE1 inh-2 = APE1 (human) endonuclease inhibition, confirmation | AID 2572 | purified APE1, fluorogenic abasic-site DNA cleavage | shares compounds with APE1 inh-1 | 750 tested, 44% active | Potency, µM (top dose mostly 57.1 µM), without a hit: top-dose activity change, negative = inhibition, hits mostly inhibitors; further: nearly all actives have a fitted effect of over 30% in size
APE1 FP inh = compounds that displace a DNA probe from human APE1 | shares compounds with APE1 inh-1 | APE1 binding to TAMRA-labelled double-stranded DNA, fluorescence polarization displacement | Potency, µM (series often up to 28.5 µM), inactives show at the top dose activity, negative = inhibition, actives largely listed as inhibitors | 480 tested, 7% active
BLM inh-2 = confirmation of inhibitors of human Bloom syndrome helicase BLM; BLM DNA unwinding, fluorescence quenching, biochemical; AID 2585; 220 tested, 40% active; Potency, µM, for the others: max response, negative = inhibition, usual class: inhibitors; shares compounds with BLM inh-1;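 further: strand separation dequenches TAMRA so unwinding raises red fluorescence; series mostly up to about 69 µM; nearly all actives have a fitted effect of over 45% in size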
RECQ1 inh-2 = blocks human RECQ1 DNA unwinding; AID 504841; shares compounds with RECQ1 inh-1; Potency, µM (top dose mostly 119 µM), without a hit: at the highest dose activity, negative = inhibition, hits mostly inhibitors; 1,100 tested, 15% active; recombinant RECQ1 DNA unwinding, red fluorescence; further: nearly all actives have a fitted effect of over 50% in size
* = called active by the depositor; i = inactive; ? = inconclusive; . = not tested or not shown; [ ] = another dose, or the depositor's remark. An excerpt weighted towards active compounds, which were near 0.85% of everything screened. The call rests on the fitted dose curve; in most records, active means well fitted curve in the direction sought with a large enough effect; inconclusive means small, poorly fitted or top-dose-only effect, or another doubt; inactive means no such curve, though single readings can be large; an effect the other way counts as inactive or inconclusive. Unless noted, on the % scale 0 is the no-effect control and ±100 the full control effect; potency means the concentration at half of the fitted maximal effect.

SMILES	RECQ1 inh-1	APE1 inh-1	PGK inhibitor	TDP1 block	BLM inh-1	GLS inhibitor	Endo IV inh	APE1 inh-2	others
O=C(O)c1cc(-c2ccc(/C=N/N3C(=O)C4C5C=CC(C6CC56)C4C3=O)o2)ccc1Cl (configuration not stated)	-11%	?	6%	?	-3%	15%	.	?
COC/C=C/C1=CC2=CC(=O)C(C)(OC(=O)c3ccco3)C(=O)C2=CO1 (configuration not stated)	28µM*	20µM*	.	-14%	-14%	.	?	?	DNA dye displace=?;APE1 FP inh=13µM*
NC1=NC(=O)/C(=C\c2ccco2)S1	?	22µM*	-13%	.	-22%	186%	5%	?	DNA dye displace=?;APE1 FP inh=-4%;RECQ1 inh-2=-22%
Cc1ccc(/C=c2\sc3nc(-c4ccco4)nn3c2=O)o1	8%	5.6µM*	?	-4%	25µM*	67%	-9%	7.9µM*	DNA dye displace=?;APE1 FP inh=15%;BLM inh-2=-10%
CCOCC	-11%	-3%	.	2%	-4%	.	.	.
Cc1c(C(=O)O)sc2nc3n(c(=O)c12)CCC3	?	?	-10%	14µM*	4%	-13%	.	?	RECQ1 inh-2=-14%
CCCCCCCCCCCCCC[N+](C)(C)Cc1ccccc1	.	.	.	.	39%	-13%	.	.
C[C@H]([C@H](C)N1CC(=O)NC(=O)C1)N1CC(=O)NC(=O)C1	-12%	-3%	.	21%	3%	.	.	.
COc1ccc(F)c(Cn2cnc3c(cnn3C(C)(C)C)c2=O)c1Cl	.	-6%	.	.	.	.	.	.
Cc1ccc(C(=O)[C@@H]2[C@H]3C4COC(O4)C(=O)[C@@H]3[C@H]3C=Cc4ccccc4N32)cc1 (some centres not stated)	-8%	-7%	.	17%	-12%	.	.	.
Cc1ccc(-c2nn3c(C)nnc3s2)cc1NC(=O)c1ccc(-c2ccc(Cl)cc2Cl)o1	i	-2%	-8%	.	11µM*	7%	.	.	BLM inh-2=7.3µM*
COC(=O)C1=C(C)N(c2cccc3ccccc23)C(=O)C1	?	-1%	i	4%	0%	?	.	.	RECQ1 inh-2=-20%
Cc1ccc(S(=O)(=O)/N=C2\C=C(NS(=O)(=O)c3ccccc3)C(=O)c3ccccc32)c(C)c1	.	.	-6%	.	.	-2%	.	.
O=C(O)C1CSC(c2ccco2)N1 (configuration not stated)	32µM*	14µM*	?	.	25µM*	20%	.	.	BLM inh-2=3%
Fc1cc(F)c2nc(Nc3nc4cc5c(cc4s3)OCO5)sc2c1	?	9%	-7%	?	10µM*	?	.	.	BLM inh-2=?
COc1ccc(-c2nn(-c3ccccc3)cc2C(=O)Nc2nccs2)cc1	i	-8%	i	12%	-8%	2%	.	.
CCN(CC)Cc1c(O)c(Cl)cc2c(C)cc(=O)oc12	?	13µM*	-14%	13µM*	-21%	-14%	-8%	28µM*	DNA dye displace=8%;APE1 FP inh=-44%;RECQ1 inh-2=56µM*
COc1ccc2c(c1)Cc1sc(NC(=O)c3cccnc3)nc1-2	-2%	?	8%	2%	18µM*	3%	.	.	BLM inh-2=?
CC(=O)Oc1ccc2c(=O)c(/C=N/c3cc(=O)[nH]c(=S)[nH]3)coc2c1	0%	6%	-16%	79µM*	0%	11%	.	-39%
CN1CC(=O)NC1=N	.	0%	.	.	.	.	.	.
O=C(CSc1nnc(-c2cccc(S(=O)(=O)N3CCCC3)c2)n1-c1ccccc1)Nc1ccc(F)cc1	.	12%	.	.	.	.	.	.
COc1ccc(C2Nc3ccccc3C(=O)N2Cc2ccccc2)cc1Oc1ccc(NC(C)=O)cc1 (configuration not stated)	.	.	.	0%	.	.	.	.
O=C(CSc1n[nH]c(=O)[nH]c1=O)Nc1ccc2c(c1)C(=O)c1ccccc1C2=O	i	?	?	.	13µM*	52%	.	.	BLM inh-2=16µM*
CC(C)C(OC(=O)CNC(=O)c1ccccc1)C(=O)Nc1cc(C(F)(F)F)ccc1Cl (configuration not stated)	.	.	.	0%	.	.	.	.
c1cncc(CNc2cc(-c3ccoc3)ncn2)c1	-3%	19%	.	.	-11%	.	.	.
CN1CCOc2cc(S(=O)(=O)N3CCN(c4nc(-c5cccs5)nc5ccccc45)CC3)ccc21	.	.	.	2%	.	.	.	.
